The record followed here is the supplement of paper PMC7556523.

SMILES strings stand for the structures.

Assay [1] has as its system Sporothrix brasiliensis CBS 133006. Put plainly: growth inhibition relative to untreated control; higher = more growth inhibition (more antifungal activity), active = 80 or more; extreme values may be limits of the assay. The note with it: 1 µM; 48 h. The method in brief: (§1)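 Before testing, the reference isolates were kept in brain heart infusion broth with 2% glucose at 36°C for 7 days to give yeast-form cells. These cells, at 1 x 10^5 CFU/ml, received library compounds at a final 1 μM and were held 48 h at 35°C in 5% CO2. Growth was checked by eye under an inverted light microscope and quantified spectrophotometrically in quadruplicate, and the value is percent growth inhibition versus untreated cells.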

Assay [2] has as its system Sporothrix schenckii ATCC 32286. Described as above. The note with it: 1 µM; 48 h. The method, boiled down: as §1

Consider `CO/C=C(/C(=O)OC)c1ccccc1Oc1cc(Oc2ccccc2C#N)ncn1`, for which the growth inhibition is 95.5% (active) in assay [1] and 27.5% (inactive) in assay [2].

As to `O=C1O[C@@H](CO)CN1c1cc(F)c(C2=CCN(Cc3ccccc3)CC2)c(F)c1`, the growth inhibition was 6.75% (inactive) in assay [1] and 0.5% (inactive) in assay [2].

Regarding `Cc1nn(Cc2ccccc2)c(Cl)c1C(=O)NC1CCCCCC1`, the growth inhibition was 21.5% (inactive) in assay [1] and 3% (inactive) in assay [2].
